Several values for one entry are separate records, joined by “and”; a condition that tells them apart may be missing. Equal entries are not always repeated. Inconclusive results are not listed. Activity calls are given as the source filed them. Calls follow the shape of the dose curve; as a rule, active = well fitted curve in the direction sought with a large enough effect; inconclusive = small, poorly fitted or top-dose-only effect, or another doubt; inactive = no such curve, though single readings can be large; an effect the other way counts as inactive or inconclusive.
Columns and labels:
[1] = tested on: Zika virus NS2B-NS3 protease (linked construct); assay: Primary screen NINDS Rhodamine qHTS for Zika virus inhibitors (AID 1347160); also: nearly all actives have a fitted effect of over 55% in size
Method in brief: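 In 10 mM Tris-HCl pH 8.0 containing 0.01% Tween 20, linked NS2B-NS3 protease (25 nM final) is exposed to test compounds for 15 min. Cleavage of 1.5 microM Rhodamine110 substrate is tracked by fluorescence over 15 min.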

[2] = Primary qHTS for inhibitors of nuclear receptor binding SET domain protein 2 (NSD2) in an isogenic RCH-ACV NSD2 p.E1099K mutant (9B) (AID 1645876); also: nearly all actives have a fitted effect of over 70% in size; also: potency is read from the fitted curve at half-maximal effect
[3] = target: Glutathione peroxidase 1 (Homo sapiens) (UniProt P07203); assay: Primary qHTS Assay for Inhibitors of Recombinant Selenoprotein Glutathione Peroxidase 1 (GPX1) (AID 1845191); also: nearly all actives have a fitted effect of over 65% in size; as to activity, negative = inhibition: % is scaled to controls: 0 for no effect and ±100 for the full control effect
Sequence of Glutathione peroxidase 1 (Homo sapiens) (P07203 whole entry, looked up): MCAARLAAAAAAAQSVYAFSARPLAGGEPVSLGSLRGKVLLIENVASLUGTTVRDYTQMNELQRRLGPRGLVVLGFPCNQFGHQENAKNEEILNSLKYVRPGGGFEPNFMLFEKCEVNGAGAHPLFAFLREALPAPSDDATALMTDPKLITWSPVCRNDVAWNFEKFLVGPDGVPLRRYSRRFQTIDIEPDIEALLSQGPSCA
Method in brief: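 GR-coupled assay: compounds preincubated 30 min at room temperature with GPX1, then reaction started with CHP; final 10 nM GPX1, 1 mM GSH, 0.5 mM CHP, 0.5 mM NADPH, 100 nM GR, 0.01% BSA, pH 7.5 Tris buffer. NADPH fluorescence (340/450 nm) read at 0 and 15 min.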

[4] = target: Phospholipid hydroperoxide glutathione peroxidase GPX4 (Homo sapiens) (UniProt P36969); assay: Primary qHTS Assay for Inhibitors of Recombinant Selenoprotein Glutathione Peroxidase 4 (GPX4) (AID 1845192); also: nearly all actives have a fitted effect of over 65% in size; as to activity change, negative = inhibition: % is scaled to controls: 0 for no effect and ±100 for the full control effect
Sequence of Phospholipid hydroperoxide glutathione peroxidase GPX4 (Homo sapiens) (P36969 whole entry, looked up): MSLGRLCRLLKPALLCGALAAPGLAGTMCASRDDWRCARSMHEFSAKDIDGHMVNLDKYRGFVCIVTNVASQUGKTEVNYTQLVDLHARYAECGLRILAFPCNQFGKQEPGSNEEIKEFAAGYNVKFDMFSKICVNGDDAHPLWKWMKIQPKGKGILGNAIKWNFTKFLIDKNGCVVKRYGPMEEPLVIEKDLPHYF
Method in brief: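 GR-coupled assay: recombinant GPX4 preincubated 30 min with compound at room temperature; final 200 nM GPX4, 1 mM GSH, 0.5 mM cumene hydroperoxide, 0.5 mM NADPH, 100 nM GR, 0.01% BSA, pH 7.5 Tris. NADPH fluorescence (340/450 nm) read at 0 and 15 min.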

[5] = target: Luciferin 4-monooxygenase (Photinus pyralis) (UniProt P08659); assay: Primary firefly luciferase (FLuc) qHTS assay for identification of artifact compounds. (AID 1845220); settings: outcome: dose series up to 54.1 µM unless noted; also: nearly all actives have a fitted effect of over 60% in size;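 as to activity change, negative = inhibition: plate controls were DMSO vehicle for no effect and no enzyme for full effect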
Method in brief: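 Titrated compounds were incubated 15 min at RT, protected from light, with luciferin and ATP at 10 uM; reaction started with 10 nM FLuc, luminescence imaged at 5 min, and concentration-response fitted by Hill equation.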

[6] = tested on: Nanoluciferase (engineered Oplophorus gracilirostris luciferase); assay: Primary Nanoluciferase (NLuc) qHTS assay for identification of artifact compounds. (AID 1845222);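 also: NLuc secreted into diluted conditioned medium of S16 cells; 0% = DMSO and -100% = no enzyme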
Method in brief: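 qHTS format, against NLuc in S16 cell-conditioned medium. Nano-Glo substrate 1:100 was added after 15 min at room temperature. Luminescence was taken after a further 5 min.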

CRL-7250 = normal cell line; assay: Cytotoxic Profiling of Annotated Libraries Using Quantitative High-Throughput Screening (AID 1296008); settings: Five cell lines viability, CellTiter-Glo ATP luminescence, 48-72 h; max response: stronger effect = lower value; also: nearly all actives have a fitted effect of over 60% in size; also: potency is read from the fitted curve at half-maximal effect; as to max response: % is scaled to controls: 0 for no effect and ±100 for the full control effect
Method in brief: (§1)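 Cells exposed to compounds for 48 or 72 hr at 37 degrees Celsius. Viability read as ATP-coupled luminescence with CellTiter-Glo after 10 min at room temperature.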

HEK293 = assay: as above; settings: Five cell lines viability, CellTiter-Glo ATP luminescence, 48-72 h; max response: stronger effect = lower value
Method in brief: as §1

HaCat = assay: as above; settings: Five cell lines viability, CellTiter-Glo ATP luminescence, 48-72 h; max response: stronger effect = lower value
Method in brief: as §1

KB-3-1 = assay: as above; settings: Five cell lines viability, CellTiter-Glo ATP luminescence, 48-72 h; max response: stronger effect = lower value
Method in brief: as §1

C33A = assay: Primary qHTS to identify gynecologic anti-cancer compounds using libraries of approved drugs and bioactive compounds (AID 1345084); settings: Gynecologic cancer cell panel viability, ATPlite luminescence, 48 h; series mostly up to 57.5 µM; also: nearly all actives have a fitted effect of over 55% in size; also: potency is read from the fitted curve at half-maximal effect
Method in brief: (§2)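 ATP-based viability (ATPlite), 1,000 cells/well, 16 h pre-incubation, 48 h compound at 37 C, 5% CO2, 15 min RT before read.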

CASKI = assay: as above; settings: Gynecologic cancer cell panel viability, ATPlite luminescence, 48 h; series mostly up to 57.5 µM
Method in brief: as §2

Es-2 = assay: as above; settings: Gynecologic cancer cell panel viability, ATPlite luminescence, 48 h; series mostly up to 57.5 µM
Method in brief: as §2

Hek293T = assay: as above; settings: Gynecologic cancer cell panel viability, ATPlite luminescence, 48 h, control line for the selectivity index; series mostly up to 57.5 µM
Method in brief: as §2

OV90 = assay: as above; settings: Gynecologic cancer cell panel viability, ATPlite luminescence, 48 h; series mostly up to 57.5 µM
Method in brief: as §2

PA-1 = assay: as above; settings: Gynecologic cancer cell panel viability, ATPlite luminescence, 48 h; series mostly up to 57.5 µM
Method in brief: as §2

Tov-21-G = assay: as above; settings: Gynecologic cancer cell panel viability, ATPlite luminescence, 48 h; series mostly up to 57.5 µM
Method in brief: as §2

Tov112D = assay: as above; settings: Gynecologic cancer cell panel viability, ATPlite luminescence, 48 h; series mostly up to 57.5 µM
Method in brief: as §2

[7] = target: Calcium and integrin-binding protein 1 (Homo sapiens) (UniProt Q99828); assay: Primary qHTS for Identification of Calcium Integrin Binding Protein 1 (CIB1) Competitor (AID 1508620);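 also: GST tagged CIB1 binding a fluorescein labelled alphaIIb integrin peptide tracer; top concentration of the series differs between compounds; % is scaled to controls: 0 for no effect and ±100 for the full control effect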
Sequence of Calcium and integrin-binding protein 1 (Homo sapiens) (Q99828 whole entry, looked up): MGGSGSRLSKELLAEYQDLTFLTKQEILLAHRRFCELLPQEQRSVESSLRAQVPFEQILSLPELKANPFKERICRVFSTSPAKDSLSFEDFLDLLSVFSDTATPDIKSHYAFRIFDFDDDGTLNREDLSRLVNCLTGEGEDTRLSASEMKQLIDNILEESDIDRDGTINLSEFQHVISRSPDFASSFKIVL
Method in brief: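 Fluorescence polarization competition: GST-tagged CIB1 (1 uM final) preincubated with compound 15 min at room temperature, then FITC-labelled alphaIIb peptide (100 nM final) added. After 15 min at room temperature, polarization read at Ex 480/Em 540.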

[8] = Primary fluorescence-based thiol-reactive (MSTI) qHTS assay for identification of artifact compounds. (AID 1845221);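 also: thiol-reactive compounds lower the probe fluorescence signal; nearly all actives have a fitted effect of over 65% in size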
Method in brief: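 A multi-concentration qHTS design tested compounds against 4 uM MSTI, pH 7.4 phosphate-buffered saline. Plates were protected from light for 1 h at room temperature before imaging fluorescence.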

CC[C@H]1C2CC3[C@@H]4N(C)c5ccccc5[C@]45C[C@@H]([C@H]2[C@H]5O)N3[C@@H]1O
inactive: Potency [1] | Potency [2] | Potency [3] | Potency [4] | outcome [5] | Potency [6] | max response (CRL-7250) -2.01% | max response (HEK293) 0.828% | max response (HaCat) 4.96% | max response (KB-3-1) 0.117% | Potency (C33A) | Potency (CASKI) | Potency (Es-2) | Potency (Hek293T) | Potency (OV90) | Potency (PA-1) | Potency (Tov-21-G) | Potency (Tov112D)

Cc1ccccc1CN1CCC(N2CCC(n3c(=O)[nH]c4ccccc43)CC2)CC1
inactive: Potency [1] | Potency [7] | Potency [2] | Potency [3] | Potency [4] | outcome [5] | Potency [8] | Potency [6] | max response (HaCat) 0.939% | Potency (CASKI) | Potency (Es-2) | Potency (PA-1) | Potency (Tov-21-G) | Potency (Tov112D)
active: Potency (CRL-7250) 7310 nM | Potency (HEK293) 6510 nM

N#Cc1cn([C@@H]2O[C@H](CO)[C@H](O)[C@@H]2O)c2ncnc(N)c12
active: Potency [2] 12.9 nM | Potency (CRL-7250) 58 nM | Potency (HEK293) 46.1 nM | Potency (HaCat) 92 nM | Potency (KB-3-1) 36.6 nM | Potency (CASKI) 282 nM | Potency (Tov112D) 316 nM
inactive: Potency [1] | Potency [3] | Potency [4] | outcome [5] | Potency [6]

CCC1C2CC3C4N(C)c5ccccc5C45CC(C2C5O)N3C1O (stereo not drawn)
inactive: Potency [1] | Potency [2] | Potency [3] | Potency [4] | outcome [5] | Potency [6] | max response (CRL-7250) -9.12% | outcome (HEK293) | max response (KB-3-1) 6.75% | Potency (C33A) | Potency (CASKI) | Potency (Es-2) | Potency (Hek293T) | Potency (OV90) | Potency (PA-1) | Potency (Tov-21-G) | Potency (Tov112D)

Nc1ncnc2c1ncn2[C@@H]1O[C@@H]2COP(O)(=S)O[C@H]2[C@H]1O (stereo partly drawn)
inactive: activity change, negative = inhibition [1] 16.2% [at 10.7 µM] | Potency [7] | outcome [2] inactive [at 9.23 µM] | outcome [3] inactive [at 9.52 µM] | outcome [4] inactive [at 9.73 µM] | outcome [5] inactive [at 11.6 µM] | activity change, negative = thiol reactive [8] -11.9% [at 11.5 µM] | activity, negative = inhibition [6] 0.0656% [at 11.6 µM] | max response (CRL-7250) 1.79% | outcome (HEK293) | max response (KB-3-1) -0.196% | activity change, negative = cytotoxicity (C33A) 2.33% [at 11.6 µM] | activity change, negative = cytotoxicity (CASKI) -3.97% [at 11.6 µM] | activity change, negative = cytotoxicity (Es-2) 5.19% [at 11.6 µM] | activity change, negative = cytotoxicity (Hek293T) 0.669% [at 11.6 µM] | activity change, negative = cytotoxicity (OV90) 0.349% [at 11.6 µM] | activity change, negative = cytotoxicity (PA-1) 15.5% [at 11.6 µM] | activity change, negative = cytotoxicity (Tov-21-G) 2.4% [at 11.6 µM] | activity change, negative = cytotoxicity (Tov112D) 7.56% [at 11.6 µM]

C=C(C)[C@@H]1[C@H]2OC(=O)[C@H]1[C@]1(O)C[C@H]3O[C@]34C(=O)O[C@H]2[C@]14C
inactive: Potency [1] | Potency [7] | Potency [2] | Potency [3] | Potency [4] | outcome [5] | Potency [8] | Potency [6] | outcome (CRL-7250) | outcome (HEK293) | outcome (KB-3-1) | Potency (C33A) | Potency (CASKI) | Potency (Es-2) | Potency (Hek293T) | Potency (OV90) | Potency (PA-1) | Potency (Tov-21-G) | Potency (Tov112D)

Cc1sc2c(c1C)C(c1ccc(Cl)cc1)=NC(CC(=O)Nc1ccc(O)cc1)c1nnc(C)n1-2 (stereo not drawn)
active: Potency [2] 129 nM and 263 nM | Potency (CRL-7250) 1160 nM | Potency (HEK293) 1460 nM | Potency (PA-1) 1780 nM
inactive: Potency [1] | Potency [7] | Potency [4] | Potency [6] | max response (HaCat) -9.94% | Potency (C33A) | Potency (CASKI) | Potency (Es-2) | Potency (Hek293T)

C[C@H](CCC(=O)O)C[C@H](C)C[C@H](C)C(=O)/C=C(\O)[C@H](C)C[C@H](C)C/C=C/[C@@H](C)[C@@H](O)[C@@H](C)[C@@H](O)C[C@@H]1CC[C@@](C)([C@H]2CC[C@@](C)([C@@H](C)O)O2)O1
inactive: Potency [1] | Potency [7] | Potency [3] | Potency [4] | Potency [8] | Potency [6] | max response (HaCat) -1.41% | Potency (C33A) | Potency (CASKI) | Potency (Es-2) | Potency (Hek293T) | Potency (PA-1) | Potency (Tov112D)
active: Potency [2] 7090 nM | Potency (CRL-7250) 3170 nM | Potency (HEK293) 5020 nM | Potency (KB-3-1) 8930 nM

C=C1[C@@H](C)C2[C@H](Cc3ccccc3)NC(=O)[C@@]23C(/C=C/C[C@H](C)C[C@@](C)(O)/C=C/[C@@H]3OC(C)=O)[C@@H]1O (stereo partly drawn)
inactive: Potency [1] | Potency [3] | Potency [4] | outcome [5] | Potency [8] | Potency [6] | Potency (C33A) | Potency (Es-2) | Potency (Hek293T)
active: Potency [2] 817 nM | Potency (CRL-7250) 461 nM | Potency (HEK293) 731 nM | Potency (HaCat) 130 nM | Potency (PA-1) 3980 nM

CN1C[C@@H]2CN(c3ccc(-c4ccccc4)nn3)C[C@@H]2C1
inactive: Potency [1] | Potency [7] | Potency [2] | Potency [3] | Potency [4] | outcome [5] | Potency [8] | Potency [6] | max response (CRL-7250) 2.36% | max response (HEK293) -5.4% | max response (HaCat) -2.1% | Potency (C33A) | Potency (Es-2) | Potency (Hek293T) | Potency (OV90) | Potency (PA-1) | Potency (Tov-21-G) | Potency (Tov112D)
